# Experimental data reported in PubChem BioAssay (Tox21).
# “And” between values parts separate entries of the source, which are not always exact repeats. Identical values can stand only once. Records with an inconclusive call do not appear. Entries that show only a call come without a potency. Some compounds were tested as several samples or in several runs, with calls that do not always agree. The source made the active and inactive calls. Unless noted, calls come from the whole dose curve; as a rule, active = well fitted curve in the direction sought with a large enough effect in the repeat runs; inconclusive = weak or mixed curves; inactive = no such curve, though single readings can be large; an effect the other way counts as inactive or inconclusive.
# Key:
# [1] = biological target: Estrogen receptor beta (Homo sapiens) (UniProt Q92731); assay: qHTS assay to identify small molecule agonists of the estrogen receptor beta (ER-beta) signaling pathway (AID 1259377; active = well fitted activation curve with a large enough effect in the signal ratio in the repeat runs, not every such curve was filed as active; the % refers to the signal ratio)
# Outline: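 ER-beta-UAS-bla HEK293T (GripTite) cells carrying a UAS-driven beta-lactamase reporter, in medium with 2% charcoal-stripped FBS, were exposed to compounds for 16 hr at 37C; LiveBLAzer B/G FRET substrate was then added and fluorescence read after 2 hours at room temperature.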
# [2] = biological target: Estrogen receptor beta (Homo sapiens) (UniProt Q92731); assay: qHTS assay to identify small molecule antagonists of the estrogen receptor beta (ER-beta) signaling pathway (AID 1259378; active = well fitted inhibition curve with a large enough effect in the signal ratio in the repeat runs, not every such curve was filed as active; the % refers to the signal ratio)
# Outline: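 ER-beta-UAS-bla HEK293T cells in 2% charcoal-stripped FBS medium treated with compound plus 1nM final 17-beta-estradiol for 16 hr at 37C. Beta-lactamase reporter read by FRET substrate fluorescence after 2 hours at room temperature.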
# [3] = qHTS assay to identify small molecule agonists of the estrogen receptor beta (ER-beta) signaling pathway - cell viability counter screen (AID 1259380); note: nearly all actives have a fitted effect of over 30% in size; note: potency is the fitted concentration of half-maximal effect
# Outline: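 ER-beta-UAS-bla HEK293T cells in medium with 2% charcoal-stripped FBS were preincubated 6 hr at 37C, dosed with compound in DMSO for 16 hr, then after the bla read, CellTiter-Glo was added for 30 min at room temperature; luminescence recorded.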
# [4] = biological target: Androgen receptor (Homo sapiens) (UniProt P10275); assay: qHTS assay to identify small molecule agonists of the androgen receptor (AR) signaling pathway in the presence of an antagonist (AID 1259381; calls by dose curve; note: nearly all actives have a fitted effect of over 15% in size)
# Outline: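 MDA-kb2 human breast carcinoma cells carrying an MMTV-luciferase reporter (AR- and GR-responsive) were treated with compounds at 15 concentrations plus 3.0uM final nilutamide for 16hr at 37C without CO2; luminescence was read after ONE-Glo addition.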
# [5] = biological target: Estrogen receptor (Homo sapiens) (UniProt P03372); assay: qHTS assay to identify small molecule agonists of the estrogen receptor alpha (ER-alpha) signaling pathway in the presence of an antagonist (AID 1259383; calls by dose curve; note: top concentration of the series differs between compounds; nearly all actives have a fitted effect of over 15% in size)
# Outline: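 VM7Luc4E2 cells (endogenous full-length ER-alpha, 4×ERE-luciferase) were precultured 5 days in phenol red-free medium with 10% charcoal-stripped FBS, given 10.0nM ICI-182,780 (final), then treated with compounds at 15 concentrations for 22hr at 37C; luminescence read with ONE-Glo.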
# [6] = qHTS assay to identify small molecule agonists of the estrogen receptor alpha (ER-alpha) signaling pathway in the presence of an antagonist - cell viability counter screen (AID 1259386);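 note: series mostly up to about 92 µM; cells exposed to compounds for 22 h at 37 °C before the viability read; nearly all actives have a fitted effect of over 30% in size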
# Outline: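 VM7Luc4E2 cells (endogenous full-length ER-alpha, 4×ERE-luciferase) were held 5 days in phenol red-free medium with 10% charcoal-stripped FBS, plated, then given 10.0nM ICI-182,780 and compounds at 15 concentrations for 22hr at 37C; viability read by CellTiter-Fluor fluorescence.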
# [7] = biological target: Progesterone receptor (Homo sapiens) (UniProt P06401); assay: qHTS assay to identify small molecule agonists of the progesterone receptor (PR) signaling pathway (AID 1346784; calls by dose curve; note: nearly all actives have a fitted effect of over 30% in size)
# Outline: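 PR-UAS-bla HEK 293T cells carrying a UAS-driven beta-lactamase reporter were seeded in medium with 2% charcoal-stripped FBS, preincubated 6 hr at 37C, then exposed to compounds in DMSO for 16 hr; agonism was read by LiveBLAzer B/G FRET fluorescence.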
# [8] = qHTS assay to identify small molecule antagonists of the TGF-beta/Smad signaling pathway - cell viability counter screen (AID 1346824); note: nearly all actives have a fitted effect of over 50% in size
# Outline: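 SBE-bla HEK 293T cells, incubated overnight, then compound plus 0.25 ng/mL TGF-beta1 (stock added) for 5 hr at 37 C. Viability was read in the same wells by CellTiter-Glo luminescence after 30 min at room temperature.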
# [9] = qHTS assay to identify small molecule agonists of the TGF-beta/Smad signaling pathway - cell viability counter screen (AID 1346829); note: top concentration of the series differs between compounds; nearly all actives have a fitted effect of over 45% in size
# Outline: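 Tox21 qHTS format: SBE-bla HEK 293T cells treated with DMSO-dissolved compounds for 5 hr; CellTiter-Glo luminescence after 30 min at room temperature.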
# [10] = qHTS assay to identify small molecule agonists of the TGF-beta/Smad signaling pathway (AID 1346859; active = well fitted activation curve with a large enough effect in the signal ratio in the repeat runs, not every such curve was filed as active; the % refers to the signal ratio; note: series mostly up to about 77 µM)
# Outline: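 HEK 293T cells stably carrying a beta-lactamase reporter driven by the Smad binding element were seeded overnight, exposed to DMSO-dissolved compounds for 5 hr at 37 C, 5% CO2, then loaded with FRET substrate for 2 hr at room temperature.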
# [11] = Human pregnane X receptor (PXR) small molecule agonists, qHTS cell viability counter screen (AID 1346977); note: nearly all actives have a fitted effect of over 50% in size
# Outline: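 PXR-Luc HepG2 cells in medium with 5% charcoal-stripped FBS were pre-incubated 5hr, then exposed to compounds for 24hr at 37C. Viability was read in the same wells by CellTiter-Fluor fluorescence, reagent added after 23hr with a 1hr incubation.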
# [12] = qHTS assay to identify small molecule antagonists of the estrogen receptor beta (ER-beta) signaling pathway - cell viability counter screen (AID 1259382); note: series mostly up to about 92 µM; nearly all actives have a fitted effect of over 55% in size
# Outline: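 ER-beta-UAS-bla HEK293T cells (2,000/well, 2% charcoal-stripped FBS) were pre-incubated 6 hr at 37C, then given compound plus 1nM final 17-beta-estradiol for 16 hr. Viability was read in the same wells by CellTiter-Glo luminescence after 30 min at room temperature.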
# [13] = qHTS assay to identify small molecule agonists or antagonists of the thyroid stimulating hormone receptor (TSHR) signaling pathway - wild type cell line counter screen (AID 1259384; calls by dose curve; note: potency is the fitted concentration of half-maximal effect)
# Outline: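 Wild-type Hek293 cells, 800/well, 18 h at 37C, then compound with Ro20-1724 for 30 min RT. cAMP by HTRF (cAMP-d2/anti-cAMP cryptate), 1 h RT, fluorescence read. 15 concentrations, triplicates.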
# [14] = biological target: Thyrotropin receptor (Homo sapiens) (UniProt P16473); assay: qHTS assay to identify small molecule antagonists of the thyroid stimulating hormone receptor (TSHR) signaling pathway (AID 1259385; calls by dose curve; note: nearly all actives have a fitted effect of over 20% in size)
# Outline: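 TSHR-HEK293 cells (800/well) plated 18 h, then compounds with Ro20-1724 and TSH at 1.5 ng/mL final, 30 min at room temperature. cAMP quantified by HTRF (cAMP-d2/anti-cAMP-cryptate, 1 h); 15 concentrations in triplicate.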
# [15] = biological target: Progesterone receptor (Homo sapiens) (UniProt P06401); assay: qHTS assay to identify small molecule antagonists of the progesterone receptor (PR) signaling pathway (AID 1346795; active = well fitted inhibition curve with a large enough effect in the signal ratio in the repeat runs, not every such curve was filed as active; the % refers to the signal ratio)
# Outline: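 PR-UAS-bla HEK293T cells carrying a UAS-driven beta-lactamase reporter were plated in medium with 2% charcoal-stripped FBS and rested 6 hr at 37C. Compounds were added with 1 nM R5020 (final) for 16 hr, then FRET substrate loaded 2 hr at room temperature.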
# [16] = qHTS assay to identify small molecule antagonists of the progesterone receptor (PR) signaling pathway - cell viability counter screen (AID 1346798); note: series mostly up to about 92 µM; nearly all actives have a fitted effect of over 50% in size
# Outline: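 PR-UAS-bla HEK293T cells in medium with 2% charcoal-stripped FBS were treated with compounds plus R5020 for 16 hr at 37C. Cell viability was then read by CellTiter-Glo luminescence after 30 min at room temperature in the same wells.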
# [17] = biological target: Thyrotropin-releasing hormone receptor (Homo sapiens) (UniProt P34981); assay: qHTS assay to identify small molecule antagonists of the thyrotropin-releasing hormone receptor (TRHR) signaling pathway (AID 1346877; active = well fitted inhibition curve with a large enough effect in the repeat runs, not every such curve was filed as active; note: series mostly up to about 51 µM)
# Outline: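 TRHR-expressing HEK293 cells were seeded, cultured 18 h at 37 °C, then loaded with calcium dye for 2 h. Compounds were pre-incubated 5 min at room temperature before 1 nM TRH (final) was added, and kinetic fluorescence was recorded for 3 min.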
# [18] = qHTS assay to identify small molecule agonists of the progesterone receptor (PR) signaling pathway - cell viability counter screen (AID 1346799; calls by dose curve; note: nearly all actives have a fitted effect of over 45% in size)
# Outline: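 PR-UAS-bla HEK293T cells, 3,000 per well in medium with 2% charcoal-stripped FBS, were preincubated 6 hr at 37C, then exposed to compounds for 16 hr; viability was read as CellTiter-Glo luminescence after 30 min at room temperature.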
# [19] = biological target: Thyrotropin-releasing hormone receptor (Homo sapiens) (UniProt P34981); assay: qHTS assay to identify small molecule agonists of the thyrotropin-releasing hormone receptor (TRHR) signaling pathway (AID 1346891; calls by dose curve; note: series mostly up to about 58 µM)
# Outline: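 TRHR-expressing HEK293 cells were plated 18 h at 37 °C/5% CO2, loaded with calcium dye 2 h at 37 °C, then given compound in DMSO; fluorescence was read kinetically for 3 min at 1 s intervals.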
# [20] = qHTS assay to identify small molecule agonists of the androgen receptor (AR) signaling pathway in the presence of an antagonist - cell viability counter screen (AID 1259379); note: series mostly up to about 92 µM; nearly all actives have a fitted effect of over 25% in size
# Outline: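 MDA-kb2 human breast carcinoma cells (stable MMTV-luciferase, AR/GR responsive) were seeded 3,000 cells/well, pre-incubated 5 hr at 37C without CO2, then given 3.0uM nilutamide and compounds at 15 concentrations for 16 hr. Viability was read by CellTiter-Fluor fluorescence.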
# Chain of Progesterone receptor (Homo sapiens) (P06401 whole entry, looked up): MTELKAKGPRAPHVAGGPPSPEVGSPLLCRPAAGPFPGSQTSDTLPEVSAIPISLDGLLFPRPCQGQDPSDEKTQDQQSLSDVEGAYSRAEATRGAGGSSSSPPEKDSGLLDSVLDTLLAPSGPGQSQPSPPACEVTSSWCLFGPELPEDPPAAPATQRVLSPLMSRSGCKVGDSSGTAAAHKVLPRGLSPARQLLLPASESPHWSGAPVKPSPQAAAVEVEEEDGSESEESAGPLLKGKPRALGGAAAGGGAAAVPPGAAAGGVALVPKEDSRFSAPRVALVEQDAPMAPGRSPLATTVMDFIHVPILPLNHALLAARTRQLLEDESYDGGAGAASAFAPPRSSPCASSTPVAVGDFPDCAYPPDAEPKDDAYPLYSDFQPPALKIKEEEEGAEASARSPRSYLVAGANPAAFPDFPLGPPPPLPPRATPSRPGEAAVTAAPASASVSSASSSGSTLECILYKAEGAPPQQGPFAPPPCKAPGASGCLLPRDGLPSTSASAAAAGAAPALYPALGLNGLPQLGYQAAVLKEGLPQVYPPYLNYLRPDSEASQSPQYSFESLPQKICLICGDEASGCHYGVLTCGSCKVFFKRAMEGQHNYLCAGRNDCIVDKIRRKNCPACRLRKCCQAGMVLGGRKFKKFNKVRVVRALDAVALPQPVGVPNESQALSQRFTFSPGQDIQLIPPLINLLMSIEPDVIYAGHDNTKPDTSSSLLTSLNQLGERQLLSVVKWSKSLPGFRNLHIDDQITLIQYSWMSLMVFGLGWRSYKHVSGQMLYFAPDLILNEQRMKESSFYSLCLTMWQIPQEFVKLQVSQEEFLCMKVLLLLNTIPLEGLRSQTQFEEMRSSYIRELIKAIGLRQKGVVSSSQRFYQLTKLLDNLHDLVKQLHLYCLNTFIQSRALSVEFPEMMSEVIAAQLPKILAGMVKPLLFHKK
# Chain of Thyrotropin-releasing hormone receptor (Homo sapiens) (P34981 whole entry, looked up): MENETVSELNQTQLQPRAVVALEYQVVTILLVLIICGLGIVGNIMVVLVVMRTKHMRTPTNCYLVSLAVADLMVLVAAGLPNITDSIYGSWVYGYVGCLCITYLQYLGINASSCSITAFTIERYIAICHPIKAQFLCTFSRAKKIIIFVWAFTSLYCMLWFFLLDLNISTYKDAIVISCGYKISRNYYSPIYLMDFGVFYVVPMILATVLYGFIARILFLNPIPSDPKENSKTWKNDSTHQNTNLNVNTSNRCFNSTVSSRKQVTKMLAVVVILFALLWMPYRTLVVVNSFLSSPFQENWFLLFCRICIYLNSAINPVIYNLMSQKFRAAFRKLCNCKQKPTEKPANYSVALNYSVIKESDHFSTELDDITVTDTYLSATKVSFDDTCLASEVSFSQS
# Chain of Thyrotropin receptor (Homo sapiens) (P16473 whole entry, looked up): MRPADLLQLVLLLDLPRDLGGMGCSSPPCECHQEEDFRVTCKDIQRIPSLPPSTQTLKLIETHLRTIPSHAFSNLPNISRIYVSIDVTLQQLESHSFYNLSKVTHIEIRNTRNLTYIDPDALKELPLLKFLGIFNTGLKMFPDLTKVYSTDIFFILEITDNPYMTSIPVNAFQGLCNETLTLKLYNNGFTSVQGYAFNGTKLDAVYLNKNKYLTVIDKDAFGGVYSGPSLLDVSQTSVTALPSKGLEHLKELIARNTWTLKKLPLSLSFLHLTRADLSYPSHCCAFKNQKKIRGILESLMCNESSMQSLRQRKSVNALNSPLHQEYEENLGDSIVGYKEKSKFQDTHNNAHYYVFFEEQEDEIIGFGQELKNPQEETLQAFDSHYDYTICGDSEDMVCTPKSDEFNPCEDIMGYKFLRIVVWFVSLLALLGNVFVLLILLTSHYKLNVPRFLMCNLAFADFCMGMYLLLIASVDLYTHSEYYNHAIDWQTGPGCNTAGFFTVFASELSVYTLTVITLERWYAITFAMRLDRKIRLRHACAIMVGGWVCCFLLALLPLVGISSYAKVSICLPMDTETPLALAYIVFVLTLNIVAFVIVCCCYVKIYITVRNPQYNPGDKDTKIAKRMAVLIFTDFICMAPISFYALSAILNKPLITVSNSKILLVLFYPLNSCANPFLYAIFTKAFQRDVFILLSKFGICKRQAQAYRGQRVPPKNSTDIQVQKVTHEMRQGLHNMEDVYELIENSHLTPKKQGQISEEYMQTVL
# Chain of Androgen receptor (Homo sapiens) (P10275 whole entry, looked up): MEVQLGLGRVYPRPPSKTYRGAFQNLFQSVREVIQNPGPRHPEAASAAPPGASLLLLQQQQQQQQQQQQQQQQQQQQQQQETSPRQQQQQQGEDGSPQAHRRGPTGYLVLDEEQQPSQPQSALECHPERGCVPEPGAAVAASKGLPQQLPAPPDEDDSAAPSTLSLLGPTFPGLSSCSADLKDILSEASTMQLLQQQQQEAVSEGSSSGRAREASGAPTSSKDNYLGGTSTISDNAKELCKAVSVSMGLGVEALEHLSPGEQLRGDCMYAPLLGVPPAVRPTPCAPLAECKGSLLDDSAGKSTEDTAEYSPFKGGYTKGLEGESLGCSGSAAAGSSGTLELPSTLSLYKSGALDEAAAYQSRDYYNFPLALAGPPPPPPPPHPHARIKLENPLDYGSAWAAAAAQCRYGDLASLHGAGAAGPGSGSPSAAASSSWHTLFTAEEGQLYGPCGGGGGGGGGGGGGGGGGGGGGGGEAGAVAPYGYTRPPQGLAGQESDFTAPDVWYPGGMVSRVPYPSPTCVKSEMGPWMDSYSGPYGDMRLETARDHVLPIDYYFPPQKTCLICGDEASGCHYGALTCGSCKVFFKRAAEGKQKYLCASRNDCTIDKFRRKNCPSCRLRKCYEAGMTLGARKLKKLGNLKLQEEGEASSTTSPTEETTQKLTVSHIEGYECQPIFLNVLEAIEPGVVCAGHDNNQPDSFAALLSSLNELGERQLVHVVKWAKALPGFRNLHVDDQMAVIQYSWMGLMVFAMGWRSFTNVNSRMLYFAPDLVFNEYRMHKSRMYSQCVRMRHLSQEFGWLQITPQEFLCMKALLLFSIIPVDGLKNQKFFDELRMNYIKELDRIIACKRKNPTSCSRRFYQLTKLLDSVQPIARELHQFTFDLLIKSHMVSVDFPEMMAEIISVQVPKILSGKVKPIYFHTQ
# Chain of Estrogen receptor beta (Homo sapiens) (Q92731 whole entry, looked up): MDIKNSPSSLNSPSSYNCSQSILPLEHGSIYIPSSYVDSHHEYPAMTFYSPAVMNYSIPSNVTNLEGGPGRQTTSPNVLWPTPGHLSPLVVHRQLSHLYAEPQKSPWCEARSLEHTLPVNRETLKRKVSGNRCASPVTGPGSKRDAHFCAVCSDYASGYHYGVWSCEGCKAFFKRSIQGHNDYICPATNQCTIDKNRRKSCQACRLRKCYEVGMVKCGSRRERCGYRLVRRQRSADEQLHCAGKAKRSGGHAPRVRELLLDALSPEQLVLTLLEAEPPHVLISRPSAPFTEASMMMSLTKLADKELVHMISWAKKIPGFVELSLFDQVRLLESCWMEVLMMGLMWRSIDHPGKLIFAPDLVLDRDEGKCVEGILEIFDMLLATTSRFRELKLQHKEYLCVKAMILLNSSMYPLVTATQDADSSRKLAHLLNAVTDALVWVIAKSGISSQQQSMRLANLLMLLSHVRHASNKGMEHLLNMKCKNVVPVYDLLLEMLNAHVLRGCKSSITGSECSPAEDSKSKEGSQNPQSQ
# Chain of Estrogen receptor (Homo sapiens) (P03372 whole entry, looked up): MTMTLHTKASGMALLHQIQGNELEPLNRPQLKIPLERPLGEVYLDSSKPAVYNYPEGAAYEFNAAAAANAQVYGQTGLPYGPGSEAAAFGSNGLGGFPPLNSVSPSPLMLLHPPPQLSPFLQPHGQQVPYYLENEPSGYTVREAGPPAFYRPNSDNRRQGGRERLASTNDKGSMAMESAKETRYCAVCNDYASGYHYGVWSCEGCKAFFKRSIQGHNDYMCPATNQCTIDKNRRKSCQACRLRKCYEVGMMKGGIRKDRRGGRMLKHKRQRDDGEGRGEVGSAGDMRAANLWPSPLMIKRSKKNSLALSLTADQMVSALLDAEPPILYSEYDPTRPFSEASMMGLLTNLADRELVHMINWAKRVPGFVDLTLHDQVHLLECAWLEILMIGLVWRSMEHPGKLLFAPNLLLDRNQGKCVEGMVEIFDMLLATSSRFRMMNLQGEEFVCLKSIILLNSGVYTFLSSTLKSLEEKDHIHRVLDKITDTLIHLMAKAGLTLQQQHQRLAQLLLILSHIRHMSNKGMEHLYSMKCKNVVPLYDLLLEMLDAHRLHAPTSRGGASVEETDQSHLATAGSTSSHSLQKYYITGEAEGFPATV
Structure (SMILES),outcome [1],Potency [2],Potency [3],outcome [4],Potency [5],Potency [6],Potency [7],Potency [8],Potency [9],outcome [10],Potency [11],Potency [12],Potency [13],outcome [14],Potency [15],Potency [16],outcome [17],Potency [18],Potency [19],Potency [20]
COc1cc2c(c(OC)c1OC)-c1ccc(OC)c(=O)cc1[C@@H](NC(C)=O)CC2,inactive,inactive,27 µM (active) and inactive,inactive,inactive,inactive,inactive,inactive,inactive,inactive,inactive,–,–,–,–,–,–,–,–,–
COc1ccccc1NC(=O)CC(C)=O,inactive,inactive,inactive,–,inactive,inactive,inactive,inactive,–,inactive,inactive,inactive,inactive,inactive,inactive,inactive,inactive,–,–,–
NC(=O)N1c2ccccc2C=Cc2ccccc21,inactive,inactive,inactive,–,inactive,inactive,inactive,inactive,inactive,inactive,inactive,–,–,–,inactive,inactive,inactive,inactive,–,–
COc1ccc(O)cc1,inactive,inactive,inactive,inactive,–,inactive,inactive,inactive,inactive,inactive,inactive,–,inactive,inactive,inactive,inactive,inactive,inactive,inactive,–
COCCOCCOC,inactive,inactive,inactive,inactive,inactive,inactive,inactive,inactive,–,inactive,inactive,inactive,inactive,inactive,inactive,inactive,inactive,inactive,–,–
CCCCOC(=O)CCCCCCCCC(=O)OCCCC,inactive,inactive,inactive,–,inactive,inactive,inactive,inactive,–,inactive,inactive,inactive,inactive,inactive,inactive,inactive,–,–,–,–
Oc1cccc(O)c1,inactive,inactive,inactive,–,inactive,inactive,inactive,inactive,inactive,inactive,inactive,–,inactive,inactive,inactive,inactive,–,inactive,–,–
C=CC(=O)NC(C)(C)CS(=O)(=O)O,inactive,inactive,inactive,–,inactive,inactive,inactive,inactive,inactive,inactive,inactive,inactive,inactive,inactive,inactive,inactive,–,–,–,–
CC(C)(C)NCC(O)c1ccc(O)c(CO)c1 (stereo unspecified),inactive,inactive,inactive,–,inactive,inactive,inactive,inactive,–,inactive,inactive,–,15.8 nM (active) and 37.6 nM (active),inactive,inactive,inactive,inactive,–,inactive,–
Cc1c(N(C)C)c(=O)n(-c2ccccc2)n1C,inactive,inactive,inactive,–,inactive,inactive,inactive,inactive,inactive,inactive,inactive,inactive,inactive,inactive,inactive,inactive,–,–,–,–
CCCCNC(=O)NS(=O)(=O)c1ccc(N)cc1,inactive,inactive,inactive,–,–,inactive,inactive,inactive,–,inactive,inactive,–,inactive,inactive,inactive,inactive,inactive,–,–,inactive
COc1ccccc1O,inactive,inactive,inactive,–,inactive,inactive,inactive,inactive,–,inactive,inactive,inactive,inactive,inactive,inactive,inactive,inactive,–,–,–
Nc1cccc(N)c1,inactive,inactive,inactive,–,–,inactive,–,inactive,–,inactive,inactive,–,–,–,–,inactive,inactive,inactive,–,–
CCN1CCCC1=O,inactive,inactive,inactive,–,inactive,inactive,–,inactive,inactive,inactive,inactive,–,inactive,inactive,–,inactive,inactive,inactive,–,–
COCC(C)N (stereo unspecified),inactive,inactive,inactive,inactive,inactive,inactive,–,inactive,inactive,inactive,inactive,inactive,inactive,inactive,–,inactive,inactive,–,–,–
